Activity calls are given as the source filed them. The call rests on the fitted dose curve; in most records, active means well fitted curve in the direction sought with a large enough effect in the repeat runs; inconclusive means weak or mixed curves; inactive means flat fitted curve, though single readings scatter.

A short description of this assay: qHTS assay to test for compound auto fluorescence at 590 nm (red) in HEK293 cells (AID 720679). The following applies: red autofluorescence 540/590 nm; series mostly up to 91.3 µM. The text has this:
National Center for Advancing Translational Sciences [NCATS]
NIH Chemical Genomics Center [NCGC]
U.S. Environmental Protection Agency [EPA]
National Institutes of Environmental Health Sciences [NIEHS]
National Toxicology Program [NTP]
U.S. Food and Drug Administration [FDA]
Compound auto fluorescence often interferes with screening of the compound library against various biological targets and signaling pathways. Some of these compounds may have fluorophoric properties. Such properties may interfere with the assay outputs resulting in false positives and/or negatives. To decrease such complications and ensure the compound activities are relevant in terms of biological response, the Tox21 10K compound library was screened for auto fluorescence.
From the fluorophores used as reporter signals in our screening assays, the auto fluorescence equivalencies of compounds against three fluorophores have been evaluated: Triamterene, Fluorescein and Rose Bengal sodium for blue, green and red fluorescence, respectively. The fluorescence intensities were measured using Excitation/Emission wavelengths at 405/460nm, 485/535nm and 540/590nm for blue, green and red labels, respectively. This assay includes the red fluorescence data.
Tox21 Assay Protocol Summary:
2,000 HEK293 cells in 5 uL of culture medium containing 10% dialyzed FBS per well were dispensed into black wall/clear bottom 1536-well plates using a Multidrop Combi Dispenser (Thermo Scientific). The assay plates were incubated for 4-5 hr at 37C to allow cell attachment to the well bottom, followed by the transfer of 23 nL compound or DMSO vehicle by a pintool work station (Kalypsys, San Diego, CA). After the assay plates were incubated overnight at 37C and 5% CO2, fluorescence intensities in the assay plates were measured by an Envision (PerkinElmer, Shelton, CT) plate reader using three labels for measuring blue, green and red fluorescence at […] 460, 535 and 590nm respectively.
For the molecule `O=C(Nc1ccc2[nH]ccc2c1)c1cc2cc(F)ccc2n1Cc1cccc(F)c1`, the outcome was inactive.

`C[C@]12CC[C@@H]3c4ccc(OC(=O)N(CCCl)CCCl)cc4CC[C@H]3[C@@H]1CC[C@@H]2O`: the molecule was called inactive.

On to `Oc1ccc(C(=C(Cl)Cl)c2ccc(O)cc2)cc1`, for which the outcome was inactive.

On to `CS(=O)(=O)c1ccc(C(=O)C2C(=O)CCCC2=O)c([N+](=O)[O-])c1`, for which the molecule was classed as inactive.

For `O=c1[nH]c2ccccc2n1CCCN1CCC(n2c(=O)[nH]c3cc(Cl)ccc32)CC1`, the call was inactive.

On to `CCOc1cc(C(C)(C)C)ccc1C1COC(c2c(F)cccc2F)=N1` (stereo not given), for which the call was inactive.

Turning to `[Cl][Sb]([Cl])[Cl]`, the outcome was inactive.

Consider `Oc1cc(Cl)c(Cl)c(Cl)c1`, for which the outcome was inactive.

On to `CC(C)CC(C)N` (stereo not given), for which the molecule was called inactive.

In the case of `Oc1c(Cl)c(Cl)cc(Cl)c1Cl`, the outcome was inactive.

`CC1(C)C(/C=C(\Cl)C(F)(F)F)C1C(=O)OC(C#N)c1cccc(Oc2ccccc2)c1` (stereo not given): the outcome was inactive.

On to `O=[N+]([O-])c1c2ccccc2cc2ccccc12`, for which the result was inactive.

As to `OC(c1ccc(Cl)cc1)(c1ccc(Cl)cc1)C(Cl)(Cl)Cl`, the call was inactive.

`N#CCCSCCC#N`: the outcome was inactive.

On to `CC(=O)Nc1ccc2c(c1)Cc1ccccc1-2`, for which the call was inactive.

Take `c1ccc2c(c1)OCC(C1=NCCN1)O2` (stereo not given): the call was inactive.

Turning to `C[C@@H]1CC[C@@]2(OC1)O[C@H]1[C@@H](O)[C@H]3[C@@H]4CC[C@H]5C[C@@H](O[C@@H]6O[C@H](CO)[C@H](O[C@@H]7O[C@H](CO)[C@@H](O)[C@H](O[C@@H]8OC[C@@H](O)[C@H](O)[C@H]8O)[C@H]7O[C@@H]7O[C@H](CO)[C@@H](O)[C@H](O[C@@H]8O[C@H](CO)[C@@H](O)[C@H](O)[C@H]8O)[C@H]7O)[C@H](O)[C@H]6O)[C@H](O)C[C@]5(C)[C@H]4CC[C@]3(C)[C@H]1[C@@H]2C`, the molecule was classed as inactive.

For `CC(=O)[O-].CC(=O)[O-].O.O.[Cd+2]`, the molecule was classed as inactive.

Consider `COc1cccc(C(=O)CCN[C@@H](C)[C@H](O)c2ccccc2)c1`, for which the result was inactive.

Regarding `Clc1ccc(CO/N=C(\Cn2ccnc2)c2ccc(Cl)cc2Cl)c(Cl)c1`, the molecule was called inactive.

With `CCOC(=O)C1(c2ccccc2)CCN(CCC(C#N)(c2ccccc2)c2ccccc2)CC1`, the molecule was classed as inactive.

Consider `CC(=O)C(Cl)(Cl)Cl`, for which the result was inactive.

As to `COc1ccc(/C(=C/C(=O)N2CCOCC2)c2ccc(Cl)cc2)cc1OC`, the molecule was classed as inactive.

Regarding `Clc1ccc(C(Cl)(Cl)Cl)c(Cl)c1`, the molecule was classed as inactive.

For the molecule `Cc1cc(C)c(C2=C(OC(=O)CC(C)(C)C)C3(CCCC3)OC2=O)c(C)c1`, the result was inactive.

On to `CC[C@H]1C[C@@H]2C[C@H]3c4[nH]c5ccc(OC)cc5c4CCN(C2)[C@@H]13`, for which the outcome was inactive.

Consider `N#CC(Cl)Cl`, for which the molecule was classed as inactive.

`CC(C)OS(C)(=O)=O`: the molecule was classed as inactive.

Consider `Oc1c(Br)c(Br)c(Br)c(Br)c1Br`, for which the call was inactive.

Regarding `CCCCCCCCCCCCCCC(Br)C(=O)O` (stereo not given), the call was inactive.

Consider `CC1(C)CN=C(NN=C(/C=C/c2ccc(C(F)(F)F)cc2)/C=C/c2ccc(C(F)(F)F)cc2)NC1`, for which the call was inactive.

For `C1CCC2CCCCC2C1` (stereo not given), the molecule was called inactive.

As for `BrCBr`, the outcome was inactive.

As for `COc1cc(C=O)cc2c1[C@H](COC(N)=O)[C@]1(OC(C)=O)ON2C[C@H]2[C@@H]1N2C(C)=O`, the molecule was called inactive.

As to `O=C(CCCN1CCC2(CC1)C(=O)NCN2c1ccccc1)c1ccc(F)cc1`, the result was inactive.

Regarding `CC(C)CCCCCCCOP(=O)(Oc1ccccc1)Oc1ccccc1`, the molecule was called inactive.

With `COC12CC[C@@]3(C[C@@H]1C(C)(O)C(C)(C)C)[C@H]1Cc4ccc(O)c5c4[C@@]3(CCN1CC1CC1)[C@H]2O5` (stereo not given in full), the call was inactive.

Consider `CCCOCC(=Nc1ccc(Cl)cc1C(F)(F)F)n1ccnc1`, for which the call was inactive.

Regarding `[Hg+2].[I-].[I-]`, the molecule was called inactive.

In the case of `CC1(C)CC/C(=C/c2ccc(Cl)cc2)C1(O)Cn1cncn1` (stereo not given), the call was inactive.

The values are drawn from PubChem BioAssay (Tox21).
